Assay outcomes (PubChem)
NadD inh = inhibitors of Staphylococcus aureus NadD. inhibition, % at 20 µM. 0.78% of 360,000 active. purified NadD enzyme, colorimetric absorbance read-out. AID 602399; in the data active = inhibition above about 26%
H9c2 TAG inh = inhibitors of triacylglycerol accumulation; 0.66% of 230,000 active; AID 651582; H9c2 cells, Nile Red lipid (TAG) fluorescence; cells loaded with 200 µM oleic acid; inhibition, % at 12.5 µM;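 active = pattern-corrected inhibition of lipid staining of at least 50% with the nuclear-stain viability signal not falling by more than 50%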;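 note: 0% = DMSO wells and 100% = triacsin C control wells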
aDG glyco act = alpha-DG glycosylation activation; activation, % at 10 µM; 0.22% of 360,000 active; Pro5-aDG cells, alpha-DG glycosylation AlphaScreen (IIH6); 0% Pro5, 100% B10-LARGE cell signal;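 active = activation of at least 8% versus controls, or a plate z-score of at least 8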;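 note: Pro5 are CHO cells carrying HIG-tagged alpha-DG that lacks glycosylation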
MPTP block = blocks calcium-induced mitochondrial swelling. isolated mouse mitochondria, Ca2+ swelling absorbance, 30 min. inhibition, % at 10 µM. 1.4% of 360,000 active;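 active = inhibition of 50% or more, scaled per plate between neutral and stimulator controls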;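 note: 0% = DMSO wells given calcium and 100% = 1 mM EGTA wells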
TAG conf = triacylglycerol accumulation inhibition, confirmation; shares compounds with H9c2 TAG inh; H9c2 lipid accumulation, Nile Red fluorescence; cells loaded with 200 µM oleic acid; 71% of 990 active; inhibition, % at 12.5 µM; AID 651629;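 active = mean inhibition across replicates of 40% or more; inactive = mean inhibition below 40%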;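 note: plate controls were DMSO only wells for no effect and Triacsin C treated wells for full effect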
Active calls of the source: *; . = not tested or not shown. Shown are actives, neighbours in structure and some others; about 2.7% of the full set was active somewhere.

SMILES | NadD inh | H9c2 TAG inh | aDG glyco act | MPTP block | TAG conf
CCCN(c1ccccc1F)S(=O)(=O)c1c[nH]c(C(=O)OC)c1 | 2 | . | 0 | -1 | .
Cc1ccccc1C(=O)N1CCc2cc(-c3csc(NC(=O)CN4CCCC4)n3)ccc21 | 1 | . | 0 | 1 | .
CCOc1ccc(CN(C)C(=O)CCl)cc1 | -4 | 58* | 0 | 2 | 80*
C[C@H]1CCCCO[C@H](CN(C)CC2CCCCC2)[C@@H](C)CN([C@@H](C)CO)C(=O)c2cc(NS(=O)(=O)c3ccccc3)ccc2O1 | -3 | 57* | 0 | -2 | 58*
O=C(CSc1nnc(CNc2ccccc2)o1)N1CCc2ccccc21 | 6 | . | 0 | -1 | .
O=C(CCN1C(=O)/C(=C/c2ccco2)SC1=S)Nc1ccc(C(=O)O)c(O)c1 | 3 | . | 0 | 0 | .
CC(C)(C)c1ccc(/C=N/NC(=O)Cc2c[nH]c3ccccc23)cc1 | -1 | 58* | 0 | 8 | 42*
Cc1cccnc1NC(=O)CN1C(=O)NC(C)(c2ccc3ccccc3c2)C1=O (configuration not stated) | 1 | -11 | 0 | 0 | .
COc1cc(-c2nnc3n2N=C(c2ccccc2)CS3)cc(OC)c1OC | 8 | 90* | 0 | 0 | 66*
Cc1ccc(-c2nnc(NC3CCCC3)s2)cc1 | -4 | . | 0 | 0 | .
CCN(CC)CCNC(=O)c1cc2c(=O)n(CC)c3ccccc3c2s1 | -10 | . | 0 | 1 | .
CC1CC1C(=O)OCC(=O)Nc1cc(S(=O)(=O)N2CCCCC2)ccc1Cl (configuration not stated) | -4 | -5 | 0 | -2 | .
O=C(COC(=O)c1c2c(nc3ccccc13)/C(=C/c1cccc([N+](=O)[O-])c1)CCC2)NC1CCS(=O)(=O)C1 (configuration not stated) | -1 | 21 | 0 | 2 | .
COC(=O)c1ccc(C(=O)OC)c(NC(=O)CN2CCN(c3ccc(OC)cc3)CC2)c1 | 3 | 56* | 0 | -1 | 20
O=C(Cc1c[nH]c2ccccc12)N/N=C/c1ccccc1O | -2 | 19 | 0 | 1 | .
NS(=O)(=O)c1ccc(N/N=C/c2ccccc2C(=O)O)c([N+](=O)[O-])c1 | -10 | 3 | 0 | 0 | .
CC1(C)CCCN(Cc2c(O)ccc3c(=O)c(-c4nc5ccccc5s4)c(N)oc23)C1 | 7 | 55* | 0 | 8 | 68*
c1ccc(C[C@H]2CNCCN2CCc2cccc3ccccc23)cc1 | -5 | 16 | 0 | 42 | .
CCOc1ccc(Oc2cc(NC(=O)c3ccco3)cc([N+](=O)[O-])c2)cc1 | -2 | . | 0 | 24 | .
Fc1ccc(SCCc2ccncc2)cc1 | 7 | 11 | 0 | 0 | .
CN(C)CCNC=C(C(=O)Nc1ccc(Cl)cc1Cl)C(=O)Nc1ccc(Cl)cc1Cl | 3 | 102* | -1 | 11 | 92*
CCOC(=O)[C@@H]1[C@H]2COc3ccc(Br)cc3[C@@H]2N2C(=O)N(c3ccc(C(F)(F)F)cc3)C(=O)[C@@]12C | 1 | 52* | 0 | -1 | 69*
CC(C)CC(=O)C1=C(O)C(=O)N(Cc2ccccc2)C1c1ccccc1 (configuration not stated) | 0 | 3 | 0 | 0 | .
CCOc1ccc(CN(C)C(=O)[C@H](Cc2ccccc2)NC(=O)OCc2ccccc2)cc1OC | -7 | . | 0 | -1 | .
CN(Cc1ccccc1)C(=O)c1ccc(Nc2nc(C(N)Cc3ccccc3)cs2)nc1 (configuration not stated) | 6 | 52* | -1 | 3 | 49*
SMILES | NadD inh | H9c2 TAG inh | aDG glyco act | MPTP block | TAG conf
CC(C)c1nc2sc3c(=S)nc[nH]c3c2c2c1CCC2 | 9 | 9 | 0 | 11 | .
COc1ccc2[nH]c3c(c2c1)CCN1C(=O)C(CC(=O)NCC24CC5CC(CC(C5)C2)C4)C[C@H](C(=O)N2CCOCC2)[C@@]31CCC1CCCC1 (some centres not stated) | 10 | 72* | 1 | -4 | 73*
COc1ccc(CNC(=O)Nc2nc(C(N)Cc3ccc(Cl)cc3)cs2)cc1 (configuration not stated) | 8 | 50* | 0 | 4 | 59*
COCCNC(=O)c1cc2c(-c3ccc(Cl)cc3)nn(C)c2s1 | -4 | 52* | 0 | 0 | 45*
CCCCSc1nnc(-c2ccc(NC(=O)CCc3ccccc3)cc2)n1C | 8 | 51* | 0 | 5 | 34
CN(Cc1ccc2c(c1)CCCN2C)C(=O)[C@H]1O[C@@H](n2ccc(=O)[nH]c2=O)[C@H](O)[C@@H]1O | 3 | . | 0 | -1 | .
Cc1ccccc1OCCCc1c(C)n[nH]c1C | 0 | -1 | 0 | 0 | .
CC(Oc1cccc(Cl)c1)C(=O)Nc1cc(S(=O)(=O)N2CCOCC2)ccc1N1CCCC1 (configuration not stated) | -4 | -4 | 0 | 1 | .
Cc1cccc(NC(=O)c2cc(-c3cc(C)c(C)cc3O)n[nH]2)c1 | 1 | . | 0 | 0 | .
Nc1ccc(CCCC(=O)NCc2cccnc2)cc1 | -4 | -13 | 0 | -2 | .
COCCCn1c(C(=O)Nc2ccc3c(c2)OCO3)cc2c(=O)n3cccc(C)c3nc21 | -8 | 69* | 0 | 2 | 28
COc1ccc(C(=O)c2[nH]c(N)c(C(=O)NCCc3c[nH]c4ccccc34)c2-c2ccc(Cl)cc2)cc1 | 25 | . | 0 | 1 | .
CN(C)CCNC(=O)C(=O)Nc1ccc2c(c1)N(S(=O)(=O)c1cccs1)CCC2 | -5 | 54* | 0 | -1 | 54*
Cc1cccc(-c2ccc3[nH]c4c(c3c2)CCN2C[C@@H]([C@H](C)O)[C@@H](N(C)C(=O)Nc3ccc(F)cc3)C[C@@H]42)c1 | 12 | 50* | 1 | 1 | 48*
Cn1c(=O)c2sccc2n2c(CCCC(=O)NC3CCN(Cc4ccccc4)CC3)nnc12 | -3 | . | 0 | -1 | .
COc1cc(-c2cnc3c(NC=O)cc(-c4cccc(NC(C)=O)c4)cn23)cc(OC)c1OC | -8 | 73* | 0 | 0 | 96*
CCCCCCSc1ccc([C@H]2N[C@@](CC(C)C)(C(=O)OC)[C@H]3C(=O)N(C)C(=O)[C@@H]23)cc1OC | 2 | 64* | 0 | 2 | 55*
O=C(NCc1ccccn1)c1ccc(OC2CCN(Cc3cccs3)CC2)cc1 | -1 | . | 0 | -1 | .
CCN(CC(=O)Nc1ccccc1OC)C(=O)CN1C(=O)NC(C)(c2ccccc2)C1=O (configuration not stated) | 5 | 15 | 0 | 0 | .
N/N=C1\CCCc2c1[nH]c1ccc([N+](=O)[O-])cc21 | 6 | 13 | 0 | 7 | .
N#CC(C#N)=c1ccc2c(c1)N1C(c3ccccc3)=CC(c3ccccc3)C3CCCCC31N=2 (configuration not stated) | 6 | 89* | 0 | 4 | 119*
COc1cc(OC)c2c(-c3ccccc3)cc(=O)oc2c1C(CCN1CCN(c2ccccc2)CC1)c1ccc(N(C)C)cc1 (configuration not stated) | 23 | 54* | -1 | 5 | 63*
O=C(Nc1ccccc1)C1Cc2c(-c3cccc(F)c3)ccnc2O1 (configuration not stated) | 3 | -29 | 0 | 1 | .
